{
  "source": "the supplement of paper PMC6555819",
  "data": [
    {"test_system": "THRa:RXRa (NR concentration 90 nM, RXRa partner concentration 90 nM)", "assay": "PBM binding z-score (relative to random genomic background probes); higher = stronger binding; sequences stand for … in GC…GCGATTGACAGCGTAGAATGAAGG", "procedure,_shortened": "(§1)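 Ligand-free nuclear receptor dimers were applied to custom Agilent 4×180K protein-binding microarrays whose double-stranded probes carried direct-repeat seeds, single-nucleotide variants, half-site ablations and random human genomic background sequences in 34-nt variable regions. Incubation lasted 1 h. Binding z-scores were computed against the random background probes from regression-normalized fluorescence.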", "values": [
      {"sequence": "CAAGCTAGGTCAAGAGGTCAAAGTCCGCTTCCCG", "PBM binding z-score": 4.31},
      {"sequence": "TTACCAAGGTGAAAGGTCGTTGAGGCACGCCTTG", "PBM binding z-score": 3.49},
      {"sequence": "CCTGCTAGGTCTATGGTCAGCTAAAGCAGCTCGC", "PBM binding z-score": -0.0563},
      {"sequence": "AGTCATAGTTCACTAGGTAACGTAAGATTCAGCT", "PBM binding z-score": 1.11},
      {"sequence": "ACTAGTTGGTAAGCTGAGGTCACACACAATTCGG", "PBM binding z-score": 4.52},
      {"sequence": "GCTGCTAGGTCAGGTTGGTCGGCTAACGGGTACG", "PBM binding z-score": 1.5},
      {"sequence": "CCTACTGGGCCAAGGTCTTTGATCAGTCAAAGCA", "PBM binding z-score": 0.0825},
      {"sequence": "ATATGAAGGTTATCGGGTCATTCAGTTTGCGCAT", "PBM binding z-score": 3.38},
      {"sequence": "GCTGCTAGGTCAGGTTGGTCTGCTAACGGGTACG", "PBM binding z-score": 1.89},
      {"sequence": "CTCGAAAGGTCGGTTGAGGTGAGTAAACGGATAA", "PBM binding z-score": 4.97},
      {"sequence": "CGTCGGAGGACAGAAGGTCAGAGCTGTCCGCTTT", "PBM binding z-score": 2.08},
      {"sequence": "AGTCAAAGTTCACGAGGTAACGTAAGATTCAGCT", "PBM binding z-score": 3.61},
      {"sequence": "ATATGTAGCTTAAGGGTCATTCAGGTTGGTTCGC", "PBM binding z-score": 3.27},
      {"sequence": "CCGACTGGGCCATTCAGAGGTCATTGATCATATG", "PBM binding z-score": 3.01},
      {"sequence": "ATCTCTAGGTAAAGTTCAGCGAAAGATCGATAGA", "PBM binding z-score": 1.41},
      {"sequence": "CGTCCAAGGTCAGCAGGTCACTGAAAGCGACGTG", "PBM binding z-score": 4.32},
      {"sequence": "TAGCCTAGGTCAGATCGGGGCAGTATACGCTATA", "PBM binding z-score": 4.07},
      {"sequence": "CGTCCAAGGTCAACAGGTCAGTGAAAGCGACGTG", "PBM binding z-score": 4.23},
      {"sequence": "CGTCAAAGTTCAACTAAGTTAACGTAAAGCACGC", "PBM binding z-score": 4.32},
      {"sequence": "TCTAGGAGGACACGAAGGTCAGAGCTTTCCAGAG", "PBM binding z-score": 2.61},
      {"sequence": "AGTCAAAGTTCACGACGAGGTAACGTAAAGCACG", "PBM binding z-score": 4.41},
      {"sequence": "CAAACTAGGTCACGAAAGGTCAACGTCGAATGAC", "PBM binding z-score": 5.36},
      {"sequence": "AGTCAAATTTCACTAGGTAACGTAAGATTCAGCT", "PBM binding z-score": 0.638},
      {"sequence": "CGAACTAGGTCAGAACAGGACAGTTAAGGATGAT", "PBM binding z-score": 3.48},
      {"sequence": "GATACAGAGTCAGCTAGAGGCCAGAGTATGGAAA", "PBM binding z-score": -0.305},
      {"sequence": "CCCCGGAGGACAGAAGGTCAGAGCTGTCCGCTTT", "PBM binding z-score": 2.21},
      {"sequence": "AGTCCAAGTTCACTAGGTAACGTAAGATTCAGCT", "PBM binding z-score": 1.54},
      {"sequence": "CGTCAAAGCTCAACTAAGGTAACGTAAAGCACGC", "PBM binding z-score": 3.64},
      {"sequence": "TTACGAAGGTGAAAGGTCGTTGATGCACGCCTTG", "PBM binding z-score": 2.33},
      {"sequence": "CATACAGGGTCCGCTAGGCCAGAGTAGGGACGGC", "PBM binding z-score": -0.0805},
      {"sequence": "CCTACTGGGCCATTCAGAGGTCATTGATCATATG", "PBM binding z-score": 3.14},
      {"sequence": "ATCGAATGGTCGAAGGTGAGTATACCCACCCGAA", "PBM binding z-score": 0.0175},
      {"sequence": "TAGCCTAGGACATGCGGGCCAGTATAGTGTCGGC", "PBM binding z-score": 0.348},
      {"sequence": "GCTGCTAGGTCAGGATGGTCAGCTAACGGGTACG", "PBM binding z-score": 1.7},
      {"sequence": "CCTCGGAGGACAGAAGGTCAGATCTGTCCGCTTT", "PBM binding z-score": 2.25},
      {"sequence": "ATCTCTAGGTAAAGTTCATTGAAAGATCGATAGA", "PBM binding z-score": 1.84},
      {"sequence": "CAGCCTAGGTGAGGGCCAGTATAGGAGGAACGTT", "PBM binding z-score": 0.00456},
      {"sequence": "GCTGCTAGGTCAGGTTGGTCAACTAACGGGTACG", "PBM binding z-score": 1.91},
      {"sequence": "CGTCGGAGGACAACAGGAGGTCAGAGCTGCCAGA", "PBM binding z-score": 2.98}
    ]},
    {"test_system": "THRa homodimer (NR concentration 90 nM)", "assay": "PBM binding z-score (relative to random genomic background probes); higher = stronger binding; sequences stand for … in GC…GCGATTGACAGCGTAGAATGAAGG", "procedure,_shortened": "as §1", "values": [
      {"sequence": "CAAGCTAGGTCAAGAGGTCAAAGTCCGCTTCCCG", "PBM binding z-score": 2.36},
      {"sequence": "TTACCAAGGTGAAAGGTCGTTGAGGCACGCCTTG", "PBM binding z-score": 0.818},
      {"sequence": "CCTGCTAGGTCTATGGTCAGCTAAAGCAGCTCGC", "PBM binding z-score": -0.394},
      {"sequence": "AGTCATAGTTCACTAGGTAACGTAAGATTCAGCT", "PBM binding z-score": 0.171},
      {"sequence": "ACTAGTTGGTAAGCTGAGGTCACACACAATTCGG", "PBM binding z-score": 5.19},
      {"sequence": "GCTGCTAGGTCAGGTTGGTCGGCTAACGGGTACG", "PBM binding z-score": 0.491},
      {"sequence": "CCTACTGGGCCAAGGTCTTTGATCAGTCAAAGCA", "PBM binding z-score": -0.301},
      {"sequence": "ATATGAAGGTTATCGGGTCATTCAGTTTGCGCAT", "PBM binding z-score": 2.69},
      {"sequence": "GCTGCTAGGTCAGGTTGGTCTGCTAACGGGTACG", "PBM binding z-score": 0.834},
      {"sequence": "CTCGAAAGGTCGGTTGAGGTGAGTAAACGGATAA", "PBM binding z-score": 1.19},
      {"sequence": "CGTCGGAGGACAGAAGGTCAGAGCTGTCCGCTTT", "PBM binding z-score": -0.192},
      {"sequence": "AGTCAAAGTTCACGAGGTAACGTAAGATTCAGCT", "PBM binding z-score": 1.34},
      {"sequence": "ATATGTAGCTTAAGGGTCATTCAGGTTGGTTCGC", "PBM binding z-score": 1.02},
      {"sequence": "CCGACTGGGCCATTCAGAGGTCATTGATCATATG", "PBM binding z-score": 1.22},
      {"sequence": "ATCTCTAGGTAAAGTTCAGCGAAAGATCGATAGA", "PBM binding z-score": 0.214},
      {"sequence": "CGTCCAAGGTCAGCAGGTCACTGAAAGCGACGTG", "PBM binding z-score": 2.37},
      {"sequence": "TAGCCTAGGTCAGATCGGGGCAGTATACGCTATA", "PBM binding z-score": 0.0921},
      {"sequence": "CGTCCAAGGTCAACAGGTCAGTGAAAGCGACGTG", "PBM binding z-score": 2.98},
      {"sequence": "CGTCAAAGTTCAACTAAGTTAACGTAAAGCACGC", "PBM binding z-score": 0.349},
      {"sequence": "TCTAGGAGGACACGAAGGTCAGAGCTTTCCAGAG", "PBM binding z-score": 0.635},
      {"sequence": "AGTCAAAGTTCACGACGAGGTAACGTAAAGCACG", "PBM binding z-score": 1.36},
      {"sequence": "CAAACTAGGTCACGAAAGGTCAACGTCGAATGAC", "PBM binding z-score": 2.98},
      {"sequence": "AGTCAAATTTCACTAGGTAACGTAAGATTCAGCT", "PBM binding z-score": 0.471},
      {"sequence": "CGAACTAGGTCAGAACAGGACAGTTAAGGATGAT", "PBM binding z-score": 0.637},
      {"sequence": "GATACAGAGTCAGCTAGAGGCCAGAGTATGGAAA", "PBM binding z-score": -1.05},
      {"sequence": "CCCCGGAGGACAGAAGGTCAGAGCTGTCCGCTTT", "PBM binding z-score": 0.211},
      {"sequence": "AGTCCAAGTTCACTAGGTAACGTAAGATTCAGCT", "PBM binding z-score": 0.381},
      {"sequence": "CGTCAAAGCTCAACTAAGGTAACGTAAAGCACGC", "PBM binding z-score": 1.57},
      {"sequence": "TTACGAAGGTGAAAGGTCGTTGATGCACGCCTTG", "PBM binding z-score": 0.141},
      {"sequence": "CATACAGGGTCCGCTAGGCCAGAGTAGGGACGGC", "PBM binding z-score": -0.241},
      {"sequence": "CCTACTGGGCCATTCAGAGGTCATTGATCATATG", "PBM binding z-score": 1.18},
      {"sequence": "ATCGAATGGTCGAAGGTGAGTATACCCACCCGAA", "PBM binding z-score": -0.459},
      {"sequence": "TAGCCTAGGACATGCGGGCCAGTATAGTGTCGGC", "PBM binding z-score": -0.342},
      {"sequence": "GCTGCTAGGTCAGGATGGTCAGCTAACGGGTACG", "PBM binding z-score": 0.189},
      {"sequence": "CCTCGGAGGACAGAAGGTCAGATCTGTCCGCTTT", "PBM binding z-score": 0.0201},
      {"sequence": "ATCTCTAGGTAAAGTTCATTGAAAGATCGATAGA", "PBM binding z-score": 0.478},
      {"sequence": "CAGCCTAGGTGAGGGCCAGTATAGGAGGAACGTT", "PBM binding z-score": -0.223},
      {"sequence": "GCTGCTAGGTCAGGTTGGTCAACTAACGGGTACG", "PBM binding z-score": 0.472},
      {"sequence": "CGTCGGAGGACAACAGGAGGTCAGAGCTGCCAGA", "PBM binding z-score": 1.12}
    ]}
  ]
}
